Compound activity from PubChem.
FLuc modulator: inhibits or activates purified firefly luciferase, miR-21 counter-screen. purified FLuc, Km substrates, luminescence inhibition. Potency, µM (titrated, usually from 57.5 µM), for inactives: at the highest dose activity change, negative = inhibition, actives largely listed as inhibitors. 6.9% of 360,000 active;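 note: plate controls were vehicle for no effect and reference inhibitor for full effect; nearly all actives have a fitted effect of over 55% in size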
Target sequence (P08659 whole entry, looked up): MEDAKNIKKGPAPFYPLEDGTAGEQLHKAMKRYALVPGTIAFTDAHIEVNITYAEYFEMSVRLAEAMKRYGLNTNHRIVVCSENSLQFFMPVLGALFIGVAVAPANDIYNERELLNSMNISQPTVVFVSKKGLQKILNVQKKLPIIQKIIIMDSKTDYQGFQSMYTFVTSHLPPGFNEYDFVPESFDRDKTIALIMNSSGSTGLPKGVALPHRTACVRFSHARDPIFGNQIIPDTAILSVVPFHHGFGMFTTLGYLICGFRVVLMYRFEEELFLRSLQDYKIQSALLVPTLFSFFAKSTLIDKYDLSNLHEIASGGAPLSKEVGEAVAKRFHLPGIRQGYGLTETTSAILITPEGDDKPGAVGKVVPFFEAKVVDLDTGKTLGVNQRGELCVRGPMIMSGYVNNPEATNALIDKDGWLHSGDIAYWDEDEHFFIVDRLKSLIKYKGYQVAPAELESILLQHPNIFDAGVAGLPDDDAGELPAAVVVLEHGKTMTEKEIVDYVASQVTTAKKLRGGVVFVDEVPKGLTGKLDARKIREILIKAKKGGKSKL
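Purified P. pyralis luciferase, 10 nM final, with Km-level 10 uM D-luciferin and 10 uM ATP in 50 mM Tris acetate pH 7.5, 10 mM Mg acetate, 0.01% Tween-20, 0.05% BSA; 6-point qHTS titration about 60 µM downward; luminescence read.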
NPC1 prom act: NPC1 promoter activation. AID 485313. Huh7 NPC1 promoter luciferase reporter, 24 h. Potency, µM (doses to about 9.22 µM), for inactives: at the highest dose activation, hits mostly activators. 2.4% of 320,000 active; note: % of control where 0% means no effect; nearly all actives have a fitted effect of over 60% in size
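Stable NPC1-promoter luciferase Huh7 line; cpd (DMSO) 24 h, 37 °C, 5% CO2; Amplite luciferase reagent 10 min RT; luminescence readout. qHTS format.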
ELG1 genotox: genotoxicity induction in ELG1-luciferase HEK293T cells; HEK293T ELG1-luciferase reporter, luminescence, 16 h; Potency, µM (top dose mostly 46 µM), without a hit: at the highest dose activity change, positive = activation, most hits filed as activators; 1.3% of 330,000 active; note: % of control where 0% means no effect; nearly all actives have a fitted effect of over 60% in size
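HEK293T cells expressing luciferase-tagged ELG1 were exposed to compound or DMSO vehicle for 16 hr at 37 °C and 5% CO2. Luciferase activity was then measured with ONE-Glo after 30 min at room temperature.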
ELG1 DNA repair: inhibitors of ELG1-dependent DNA repair in HEK293T cells | HEK293T ELG1-luciferase reporter, luminescence, 16 h; DNA damage induced by 5-fluorouridine | Potency, µM (doses to about 46.1 µM), inactives show top-dose activity change, negative = inhibition, most hits filed as inhibitors | 2.3% of 330,000 active | AID 504467; note: % is set by controls: 0 for no effect and ±100 for the full control effect; nearly all actives have a fitted effect of over 55% in size
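Step one: seed 2,000 cells per well. Step two: pin-transfer compound or DMSO alongside 5-fluorouridine. Step three: incubate 16 hr, 37 °C, 5% CO2. Step four: add ONE-Glo, wait 30 min, read luminescence.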
Rab9 promoter act: activators of Rab9 promoter; Huh7 Rab9 promoter-luciferase reporter, luminescence, 24 h; Potency, µM (highest dose often 9.22 µM), for inactives: at the highest dose activation, negative = inhibition, hits mostly activators; 2.8% of 320,000 active; note: % of control where 0% means no effect; nearly all actives have a fitted effect of over 60% in size
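Luminescence read-out: Huh7 cells stably expressing Rab9-luciferase, treated 24 h with compound at 37 °C, then lysed with luciferase reagent for 10 min at ambient before reading.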
SMN2 splice up: SMN2 splice variant enhancement; HEK293 SMN2-luciferase splicing reporter, luminescence, 30-36 h; Potency, µM (doses to about 46.1 µM), without a hit: at the top dose activity change, positive = activation, most hits filed as activators; 2.8% of 210,000 active; note: % of control where 0% means no effect; nearly all actives have a fitted effect of over 55% in size
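qHTS luciferase splicing reporter: luminescence rises when SMN2 exon 7 is included in transfected HEK293 cells. Compound exposure lasted 30-36 h at 37C, with 4.5 mM final sodium butyrate as control, followed by a ONE-Glo read.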
* = called active by the depositor; u = inconclusive; x = no result given; [ ] = dose if it differs, or a comment. Only some compounds are listed: those with a hit (about 9.4% of all), similar ones and a draw of the others. Calls come from the whole dose curve; as a rule, active = well fitted curve in the direction sought with a large enough effect; inconclusive = small, poorly fitted or top-dose-only effect, or another doubt; inactive = no such curve, though single readings can be large; an effect the other way counts as inactive or inconclusive. Potency is the fitted concentration of half-maximal effect.

SMILES | FLuc modulator | NPC1 prom act | ELG1 genotox | ELG1 DNA repair | Rab9 promoter act | SMN2 splice up
CC(=O)Nc1ccc(C(=O)N/N=C/c2cccnc2)cc1 | 10% | -2% | 2% | 13% | 0% | -96%[1.84 µM]
C=CCn1c(C)nnc1SCC(=O)Nc1nccs1 | 4% | u | 1% | -1% | 0.089µM* | x
C/C(=N\NC(=O)Cc1cccn1C)c1ccco1 | -12% | -5% | 3% | u | -4% | x
CCc1nc(-c2ccc(C)nc2OC)no1 | 3%[2.3 µM] | 2% | 1% | 11% | -1% | -4%
CCn1c(C)c(C)c2cc(C(=O)NC3CCCCCC3)ccc21 | 12µM* | 16% | 9% | -6% | u | x
CCCc1ccc(OC(=O)c2ccc(O)cc2Cl)cc1 | 2.4µM* | 2µM* | u | u | 1µM* | u
Cc1ccc(C2=CC(c3ccccc3F)n3c(nc4ccccc43)N2)cc1C (centres undefined) | 6µM* | x | x | x | x | x
Cc1ccc(C)c(OCC(O)CN2CCN(CCN3C(=O)c4cccc5cccc(c45)C3=O)CC2)c1 (centres undefined) | -1% | -5% | -8% | 18µM* | -5% | -106%
COC(=O)[C@@H](O)CC[C@@H](C)Cc1c(OC)c(OC)c(C)c(OC)c1OC | x | x | x | x | x | 15%
Cc1ccc(Nc2nc3ccccc3[nH]2)nc1 | 13µM* | 2.8µM* | u | u | 2.8µM* | 11µM*
CCOC(=O)C1(C)C=C(Nc2cccc(C(=O)O)c2)C(=O)N1c1ccccc1 (centres undefined) | 24µM* | x | x | x | x | 13µM*
COc1cc(OC)cc(-c2cc3nc(C)cc(N4CCN(C(=O)c5ccco5)CC4)n3n2)c1 | -6% | 0% | 3% | u | -2% | -13%
CC(C)Oc1ccc(C2c3c(oc4ccccc4c3=O)C(=O)N2CCCN2CCOCC2)cc1 (centres undefined) | 1% | 4% | 21µM* | 0% | 14% | x
CSc1ccccc1OCc1cc(C(=O)N(C)CCn2nc(C)cc2C)no1 | -19% | 8% | 3% | -16% | 9% | x
Cc1nn(C)c(C)c1/C=C/C(=O)O | 0% | -5% | 4% | -1% | 11% | 0%
NC(=O)c1ccc(-c2ccc(Br)cc2)o1 | 19µM* | 7% | u | u | 8% | 3%
O=C(NCCCN1CCN(Cc2ccccc2)CC1)C1CCN(c2nnc(-n3cccc3)s2)CC1 | u | -10% | -9% | 7.1µM* | -15% | -58%
Cc1ccccc1OCCC(=O)NNC(=O)c1ccccc1F | x | x | 1% | 7% | x | x
COc1ccc(-c2cn[nH]c2-c2ccc(OCc3ccccc3)cc2O)cc1OC | u | -2% | -19% | 13µM* | -4% | x
O=S(=O)(NCC(c1cccs1)S(=O)(=O)c1ccccc1)c1ccccc1 (centres undefined) | -8% | x | x | x | x | x
Cc1nc(N2CCOCC2)c2nc(-c3ccccc3)n(CCCN3CCCCC3C)c2n1 (centres undefined) | x | x | x | x | x | 8%
O=C(CN1C(=O)c2cccnc2Oc2ccc(Cl)cc21)Nc1cccc(C(F)(F)F)c1 | 1% | x | x | x | x | x
Cc1ccn2cc(-c3cccc(NS(C)(=O)=O)c3)nc2c1 | 6.7µM* | 3.2µM* | u | u | 2.5µM* | x
COc1cc(C(=O)NCc2ccc3c(c2)CCN3C(=O)c2ccncc2)cc(OC)c1OC | -10% | x | x | x | x | x
O=C(COc1ccc(F)cc1)Nc1nnc(C2CCCCC2)s1 | 0% | 2% | 7% | u | 15% | x
SMILES | FLuc modulator | NPC1 prom act | ELG1 genotox | ELG1 DNA repair | Rab9 promoter act | SMN2 splice up
Cc1ccc(NC2Sc3ccccc3NC2=O)cc1Cl (centres undefined) | 19µM* | 0% | -1% | 3% | 0% | x
CC(C)[C@H](NC(N)=O)C(=O)Nc1ccc(OCc2ccccc2)cc1 | -11% | 3% | 0% | 8% | 19% | 1%
Nc1nnc(COc2ccc(Br)cc2Br)s1 | 8.5µM* | u | u | u | u | u
O=C(O)C(=O)/C(=C\c1ccsc1)c1ccc2ccccc2n1 | u | 18% | u | u | 21% | x
CCn1c(=O)n(CC)c2cc(N3CCCC3)c(NC(=O)c3ccc(OC)c(Br)c3)cc21 | 1% | -7% | -3% | 12µM* | -9% | x
C[C@H](CO)N1C[C@H](C)[C@H](CN(C)S(=O)(=O)c2cn(C)cn2)Oc2ccc(NC(=O)Nc3ccc(C(F)(F)F)cc3)cc2CC1=O | x | x | 12% | u | x | x
O=C1SC(SCc2ccccc2Cl)=N/C1=C\c1ccc(C(=O)O)cc1 | 21µM* | -5% | 0% | -4% | -4% | 0%
Nn1c(SCc2ccccc2)nc2ccccc21 | 19µM* | 1.8µM* | u | u | 3.2µM* | x
COC(=O)c1sc(N2C(=O)C(O)=C(C(=O)c3ccc(C)o3)C2c2ccc([N+](=O)[O-])cc2)nc1C (centres undefined) | 19µM* | 3.5µM* | u | u | 1.8µM* | x
COc1ccc(NC(=O)c2cccn(CC=C(C)C)c2=O)cc1 | 17µM* | u | 6% | -1% | 1.6µM* | 2%
CC(C)c1onc(C(=O)Nc2cccc(Cl)c2)c1[N+](=O)[O-] | u | -2% | 3% | 0% | u | -27%
Cn1c(-n2c(-c3ccco3)nc3ccccc3c2=O)nc2ccccc21 | 21µM* | 0% | -1% | u | -5% | -10%
C=CCn1c(C)cc(-c2csc(NC)n2)c1C | -15% | 0% | -6% | 5% | -3% | -16%
CC(C)CSC1=NSC2=NC(=O)/C(=C\c3ccccc3)C(=N)N12 | 17µM* | 3.2µM* | u | u | 2.8µM* | u
CCCC[n+]1ccn(-c2nc3ccccc3nc2[N-]S(=O)(=O)c2cccs2)c1 | 5% | 1% | -2% | 21µM* | -9% | x
IC(I)I | x | x | x | x | x | 5%
COc1ccc(CNC(=O)c2cc3c(=O)oc4ccc(C)cc4c3s2)c(OC)c1 | -2% | x | x | x | x | 2%
Cc1cccc(CCNC(=O)c2ccc(CSCc3cccc(Cl)c3)o2)c1 | -20% | x | x | x | x | x
CC(=O)Nc1cccc(NC(=O)c2cccc3cccnc23)c1 | 13µM* | -1% | -4% | u | 23% | x
Cc1cc(C)n(-c2ccc(C(=O)Nc3ccc(N4CCOCC4)cc3)cc2)n1 | -13% | 18% | -18% | u | 9% | -64%
O=C(CN1C(=O)S/C(=C\C=C\c2ccccc2)C1=O)N1CCCCC1 | u | -5% | 8% | -7% | 9% | x
CC(=O)Nc1ccc(Cc2ccc3[nH]c(=O)cc(C)c3c2)cc1 | 3% | -3% | 21µM* | u | -1% | 8%[9.22 µM]
COc1ccccc1-c1nnc(C2CCN(C(=O)c3cccc(C)c3)CC2)o1 | 0% | x | x | x | x | 7%
